Shown are actives, neighbours in structure and some others; about 19% of the full set was active somewhere.
Pf growth 96h: inhibits malaria parasite growth, 96 h; P. falciparum luciferase reporter growth, 96 h; Potency, µM (titrated, usually from 28.7 µM), without a hit: at the highest dose activity change, negative = inhibition, usual class: inhibitors; 320,000 compounds, 6.9% hits; AID 504834; further: potency means the concentration at half of the fitted maximal effect; on the % scale 0 is the no-effect control and ±100 the full control effect
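Readout is luminescence from an integrated firefly luciferase in P. falciparum. Red cells, 2% hematocrit and 0.05% parasitemia final, were cultured with compound through two parasite generations (96 hours) at 37 C, 5% CO2.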
Shiga toxin inh: inhibitors of Shiga toxin in Vero cells; Vero cells, Shiga toxin protein synthesis inhibition reporter; inhibition, % at 38.7 µM; 290,000 compounds, 9.2% hits; AID 2315; in the data active means inhibition mostly above about 28%, no sharp cut-off; inactive means mostly below about 43%; further: 0% is about no effect
MARV entry inh: inhibitors of Marburg virus binding or cell entry; Marburg virus pseudotyped entry inhibition, cell reporter; Potency, µM (titrated, usually from 37.8 µM), for inactives: at the highest dose activity change, negative = inhibition, actives largely listed as inhibitors; 300,000 compounds, 1.8% hits; calls by dose curve; tested in HEK293 cells; further: potency means the concentration at half of the fitted maximal effect; on the % scale 0 is the no-effect control and ±100 the full control effect
Pf growth 48h: inhibits P. falciparum growth in the first generation, 48 h; Potency, µM (doses to about 28.7 µM), without a hit: top-dose activity change, negative = inhibition, hits mostly inhibitors; AID 504832; 310,000 compounds, 5.9% hits; P. falciparum luciferase growth in erythrocytes, 48 h; further: potency means the concentration at half of the fitted maximal effect; on the % scale 0 is the no-effect control and ±100 the full control effect
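Compounds are pin-transferred into medium, infected erythrocytes (2% hematocrit, 0.1% parasitemia final) are added, and plates sit one parasite generation at 37 C in 5% CO2. Detection reagent is then added and luminescence measured.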
Lassa entry inh: Lassa virus entry inhibition; Lassa virus pseudotype entry inhibition, cell reporter; Potency, µM (highest dose often 37.9 µM), for inactives: at the highest dose activity change, negative = inhibition, actives largely listed as inhibitors; 300,000 compounds, 1.2% hits; calls by dose curve; tested in HEK293 cells; further: potency means the concentration at half of the fitted maximal effect; on the % scale 0 is the no-effect control and ±100 the full control effect; nearly all actives have a fitted effect of over 50% in size
Cycloheximide cs: affects cycloheximide protein synthesis inhibition readout, counter-screen; cell reporter, cycloheximide protein synthesis inhibition counterscreen; max response, %; 300,000 compounds, 12% hits; AID 2314; in the data active means max response mostly above about 13%, no sharp cut-off; inactive means mostly below about 14%; further: read at 38.3 µM for the half of the compounds with a filed dose; 0% is about no effect
Active calls of the source: *; u = inconclusive; x = no result shown; [ ] = another dose, or the depositor's remark. Unless noted, the call rests on the fitted dose curve; in most records, active means well fitted inhibition curve with a large enough effect; inconclusive means small, poorly fitted or top-dose-only effect, or another doubt; inactive means no such curve, though single readings can be large or run the other way.

SMILES	Pf growth 96h	Shiga toxin inh	MARV entry inh	Pf growth 48h	Lassa entry inh	Cycloheximide cs
CC(C)CCN1CCN(Cc2cccn2-c2ccccn2)CC1CCO (configuration not stated)	10%	-12	-1%[46.1 µM]	-3%	3%	-3
O=C(O)C1CC=CCC1C(=O)N1CCN(c2nc(-c3ccccc3)c3ccccc3n2)CC1 (configuration not stated)	x	-5	u	u	-3%	-1
CC(C)Oc1cccc(C(=O)C2CCCN(C(=O)c3cc(C(F)(F)F)[nH]n3)C2)c1 (configuration not stated)	35%	14	-20%[46.1 µM]	u	13µM*	9
Cc1ccc(OCCn2cncn2)c([N+](=O)[O-])c1	u	14	x	6%	x	-4
Cc1ccc(C2CC(=O)c3cnc(N4CC(C)CC(C)C4)nc3C2)cc1 (configuration not stated)	u	-7	-8%	10%	x	1
O=C(O)/C=C\C(=O)Nc1ccccc1C#Cc1ccc(Br)cc1	62%	89*	-1%	24%	-1%	56*
COc1ccc(C2CC(c3ccccc3)Nc3nc(NC(=O)c4cccs4)nn32)cc1 (configuration not stated)	153%	2	u	u	u	-2
Cc1ccc(S(=O)(=O)N(C)C)cc1NC(=O)CSc1nc2ccccc2[nH]1	9.3µM*	-11	-4%	u	-5%	-2
O=C(CN1CCN(C(=O)c2ccco2)CC1)Nc1cc(C(F)(F)F)ccc1Cl	x	-2	-27%	1.7µM*	3%	6
COc1ccc(CN2CCN(Cc3ccc(C)cc3)CC2)c(OC)c1	137%	20	10µM*	-21%[0.00184 µM]	5%	-6
Cc1sc(NC(=O)C2CCCO2)c(C#N)c1C (configuration not stated)	x	23	u	60%	-6%	15*
CC(=O)c1cccc(NC(=O)NC2CCCCCCC2)c1	u	50	22%[46.1 µM]	27%	-29%[46.1 µM]	36*
CCN1CCN(CCNC(=O)CSCc2nc(-c3ccc(OC)c(OC)c3)oc2C)CC1	u	-7	-16%[46.1 µM]	x	-13%	11
O=C(CSc1nnc(SCc2ccc(Cl)cc2)s1)N/N=C/c1ccc(Cl)cc1Cl	7%	55*	x	85%	x	33*
O=C1NC(=O)C2(CCc3ccccc32)N1 (configuration not stated)	-15%	4	0%	14%	-1%	-2
O=C(N/N=C/c1ccc(O)cc1)c1cc(-c2ccc3c(c2)OCO3)n[nH]1	-14%	33	7.9µM*	24%	u	9
O=C(Nc1sccc1C(=O)N1CCOCC1)c1cccnc1	3.3µM*	7	2%	36%	-3%	-1
COc1ccc(Br)cc1CNC(=O)c1cnc2sc(N3CCCCCC3)nn2c1=O	x	x	x	x	-20%[46.1 µM]	x
C=CCOc1c2ccc(C(=O)NC3CCCc4ccccc43)cc2nn1C (configuration not stated)	u	-15	x	10%	x	-5
CCOC(=O)CSc1nnc(CSc2nc3sc4c(c3c(=O)[nH]2)CCCC4)n1-c1ccccc1	117%	-11	2%	36%	1%	2
Cc1ccccc1NC(=O)C1C2/C=C\CCCCC21 (configuration not stated)	261%	11	14%	27%	-7%	-1
CCc1ccc(-c2ccc(C(=O)O)cc2)nc1	u	37	20%	96%	-3%	38*
COc1cccc(CNC(=O)C(C)n2ncn3cccc3c2=O)c1OC (configuration not stated)	x	x	5%[46.1 µM]	x	-13%[46.1 µM]	x
COc1ccc(C(=O)CCNc2ccc3c(c2)OCCO3)cc1	-4%	59*	x	5%	x	27
CCCCn1c(SCc2nc3ccccc3s2)nc2ccccc2c1=O	0%	-10	-1%	2%	12%	-3
SMILES	Pf growth 96h	Shiga toxin inh	MARV entry inh	Pf growth 48h	Lassa entry inh	Cycloheximide cs
CC(C)CNC(=S)Nc1ccc(S(N)(=O)=O)cc1	-7%	10	3%	2%	3%	-4
COc1ccc2[nH]c(C(=O)NCCN3CCOCC3)cc2c1	2%	-4	x	6%	x	-1
C=C(C)CNC(=S)N/N=C/c1ccc([N+](=O)[O-])cc1	15%	-4	x	12µM*	x	8
Cc1cccc(NC(=S)NC(=O)c2ccco2)c1C	11%	14	x	38%	x	32
CN(CC(=O)Nc1ncn[nH]1)S(=O)(=O)c1cc(Cl)ccc1Cl	-2%	-6	-13%	10µM*	0%	-5
O=[N+]([O-])c1cccc2ccc(/C=C/c3ccc(Cl)cc3)nc12	u	137*	u	6%	5%	45*
Nc1ccc2oc3ncccc3c(=O)c2c1	-11%	17	12%	52%	26%[14.3 µM]	16
COc1ccc(CCNCc2c(OC)ccc3ccccc23)cc1	u	34	x	u	x	-1
CCO[C@H]1OC(C(N)=O)=C[C@@H](c2csc3ccccc23)[C@@H]1CCCO	16%	15	x	1%	x	2
O=C(O)c1cccc2c(/C=N/Nc3ccccn3)c[nH]c12	93%	70*	x	83%	x	39*
CCN(CC(=O)Nc1cc(OC)ccc1OC)Cc1nc2ccccc2c(=O)[nH]1	-22%	-8	-16%	-4%	6%	9
Cc1ccc(CSCCNS(=O)(=O)c2ccccc2)cc1	1.5µM*	-9	0%	2%	-19%	-2
Fc1cccc(NC(=S)Nc2ccc(Br)cc2)c1	u	28	-9%	59%	4%	19*
COc1cc(/C=N/NC(=O)c2ccc(NS(=O)(=O)c3cccs3)cc2)cc(OC)c1O	-9%	x	x	-8%	x	x
Cc1cc(NC(=O)c2cc3n(n2)C(C(F)(F)F)CC(c2ccco2)N3)n(-c2ccccc2)n1 (configuration not stated)	u	-12	u	9.3µM*	-24%	-2
C=CCc1cc2c(oc(=O)c3ccccc32)c(C)c1O	15µM*	13	27%[46.1 µM]	-13%	-20%[46.1 µM]	1
Cc1ccccc1C1c2[nH]c3ccccc3c2C[C@H]2C(=O)N(C3CC3)CC(=O)N12 (some centres not stated)	3.7µM*	2	u	12µM*	-5%[46.1 µM]	-4
Cc1cc(C)cc(NC(=O)CCc2nnc3n(CC(C)C)c(=O)c4ccccc4n23)c1	x	x	2%[46.1 µM]	x	x	x
CCN1C(=O)/C(=C/N2CCc3ccccc32)SC1=S	14%	69*	0%	95%	u	16*
CCOc1ccc(CCNC(=O)C2CC(=O)N(c3ccc4c(c3)OCCO4)C2)cc1OCC (configuration not stated)	3.3µM*	x	-6%	u	-20%	x
COc1cccc(NC(=O)Nc2ccccc2Br)c1	19%[5.75 µM]	74*	-7%[46.1 µM]	133%	u	53*
CCOC(=O)N1CCC(NC(=O)c2cccn3c(=O)c4cc(Br)ccc4nc23)CC1	59%	-12	-1%	2.6µM*	0%	-2
